Among all 3,400 compounds or so, about 840 (25%) were called active. About 11% were inconclusive and are not listed.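 Rule for the calls: active = fitted half-maximal concentration of signal decrease at or below twice the sample's top tested concentration; inconclusive = flat curve between -70 and -30 percent, or poor fit; inactive = flat within 30 percent, signal rise, or potency above limit.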 Not all results are given here. Results with a measured potency or affinity are listed apart.
Assay: T. gondii growth inhibition with IFN-gamma, dose response, cell-based, ME49Luc, HeLa, luciferase, 72 h (AID 1259418)
Details: T. gondii ME49Luc in IFN-y HeLa, hits give low values, -100% = high-dose IFN-γ control wells; at 19.5 µM unless noted

| Structure (SMILES) | max activity |
| --- | --- |
| Cc1oc(-c2ccccc2)nc1Cn1nnc(-c2nc(-c3ccccc3Cl)no2)c1C | 7.39% (inactive) |
| COC(=O)c1cccc(NC(=O)Nc2ccc(-c3nc(-c4ccccc4)co3)cc2)c1 | 9.82% (inactive) |
| COc1cccc(C(=O)N2CCC3(CC2)Nc2ccc(C)c(C)c2-n2cccc23)c1 | -8.8% [at 0.16 µM] (inactive) |
| CN(C)CC(=O)N1C[C@@H]2N[C@H](C1)C2c1ccc(-c2ccccc2F)cc1 (stereo partly drawn) | 5.96% [at 10 µM] (inactive) |
| CN(C[C@H]1[C@H](c2ccccc2)[C@@H](CO)N1CC1CC1)C(=O)c1ccc(F)cc1 | 49.7% (inactive) |
| O=C(C1CCC1)N1CC(=O)N2[C@H](CO)[C@H](c3ccc(Br)cc3)[C@H]2C1 | 54.7% (inactive) |
| CCc1nc(OCC(=O)Nc2cccc(Cl)c2)c2ccccc2n1 | 20.4% [at 0.16 µM] (inactive) |
| CCOc1ccc(-c2nc3c(s2)CN(S(=O)(=O)c2cccc(Cl)c2C)CC3)cc1 | 15.9% [at 10 µM] (inactive) |
| Cc1ccc(C)c(-c2coc(-c3ccc(NC(=O)NCc4ccco4)cc3)n2)c1 | -45.2% [at 1.35 µM] (inactive) |
| Cc1nc(CCNC(=O)C2CCN(C(=O)c3ccc(F)cc3)CC2)cs1 | 11.3% [at 2.6 µM] (inactive) |
| COc1cccc(C(=O)N2CCC(C(=O)NCCc3csc(C)n3)CC2)c1 | -13.8% [at 0.16 µM] (inactive) |
| Cc1nc(CCNC(=O)C2CCN(C(=O)c3ccc(Cl)cc3)CC2)cs1 | -28.7% (inactive) |
| Cc1nc(CCNC(=O)C2CCN(C(=O)c3cccc(F)c3)CC2)cs1 | -15.3% (inactive) |
| O=C(C[C@H]1CC[C@H]2[C@@H](COC[C@@H](O)CN2C(=O)c2cc(Cl)cc(Cl)c2)O1)N1CCc2ccccc2C1 | 26.3% [at 10 µM] (inactive) |
| CCCNC(=O)C[C@H]1CC[C@@H]2[C@H](COC[C@H](O)CN2C(=O)Nc2ccc(Cl)c(Cl)c2)O1 | 33.9% (inactive) |
| CCOc1ccc(-c2nc3c(s2)CN(S(=O)(=O)c2ccc(F)cc2F)CC3)cc1 | 95.1% (inactive) |
| Clc1ccc(-c2nc(NCc3cccs3)c3ccccc3n2)cc1 | 13.5% [at 0.35 µM] (inactive) |
| CCc1nc(OCC(=O)Nc2ccc(Br)cc2F)c2ccccc2n1 | 35.6% [at 0.68 µM] (inactive) |
| O=S(=O)(c1ccc(F)cc1)N1CCCCN2[C@H](C1)[C@H](c1ccc(-c3cncnc3)cc1)[C@@H]2CO | 22.1% [at 10 µM] (inactive) |
| CCOC(=O)Cc1ccc(NC(=O)Nc2ccc(-c3nc(-c4ccc(C)cc4C)co3)cc2)cc1 | 11.1% (inactive) |
| Cc1ccc(-c2nc(Cn3nnc(-c4nc(-c5ccc(Cl)cc5)no4)c3C)c(C)o2)cc1 | -14.4% [at 0.68 µM] (inactive) |
| Cc1cccc(C2=NC3(CCN(CC(=O)Nc4ccc(F)cc4F)CC3)NC2=O)c1 | -4.98% [at 0.68 µM] (inactive) |
| COc1cccc(CC(=O)Nc2ccc(-c3nc(-c4ccc(C)cc4C)co3)cc2)c1 | -8.08% [at 1.35 µM] (inactive) |
| CCn1cc(CN2CCCC2c2cc(C(C)C)on2)c2ccccc21 (stereo not drawn) | 8.42% [at 0.16 µM] (inactive) |
| CCOC(=O)Cn1cc(CN2CCCC2c2c(C)noc2CC)c2ccccc21 (stereo not drawn) | 12.1% [at 0.16 µM] (inactive) |

| Structure (SMILES) | max activity |
| --- | --- |
| COC(=O)Cn1cc(CN2CCCC2c2cc(C(C)C)no2)c2cc(OC)ccc21 (stereo not drawn) | 18.8% [at 0.35 µM] (inactive) |
| CCn1cc(CN2CCCC2c2cc(C(C)C)no2)c2cc(OC)ccc21 (stereo not drawn) | 5.61% [at 0.16 µM] (inactive) |
| COc1ccc(CC(=O)N2CCC3(CC2)Nc2ccc(C)c(C)c2-n2cccc23)cc1 | 9.26% [at 0.68 µM] (inactive) |
| COc1ccccc1NC(=O)N1CCc2nc(-c3ccc(C)cc3)sc2C1 | 44.9% (inactive) |
| Cc1ccccc1-c1nc(CN2CCN(C(=O)Nc3ccc(Cl)cc3)CC2)c(C)o1 | -10.3% [at 0.35 µM] (inactive) |
| Cc1nc(N2CCCC2)nc2c1CCN(C(=O)c1ccoc1C)CC2 | -9.94% [at 0.3 µM] (inactive) |
| CN(C)c1nc(N2CCOCC2)nc2c1CN(Cc1cccs1)CC2 | 13.4% [at 5 µM] (inactive) |
| CCOc1ccc(-c2nc3c(s2)CN(C(=O)Nc2cc(C)ccc2OC)CC3)cc1 | 14.6% (inactive) |
| COc1ccc(OCC(=O)N2CCC(C(=O)NCCc3csc(-c4ccccc4)n3)CC2)cc1 | 12.9% (inactive) |
| COc1ccc(-c2nc3c(s2)CN(S(=O)(=O)c2ccc(NC(C)=O)cc2)CC3)cc1 | 17.2% [at 10 µM] (inactive) |
| CCCCCNC(=O)CCC1Nc2c3ccccc3nc(=S)n2C1=O (stereo not drawn) | 12.1% [at 5 µM] (inactive) |
| O=C(NCCc1csc(-c2ccccc2)n1)[C@H]1CCCN1C(=O)c1ccccc1Br | -16.7% [at 0.16 µM] (inactive) |
| O=C(NCCc1csc(-c2ccccc2)n1)C1CCN(C(=O)c2ccc(F)c(F)c2)CC1 | 18% [at 5 µM] (inactive) |
| O=C(NCCc1csc(-c2ccccc2)n1)C1CCN(C(=O)c2cccc(Cl)c2)CC1 | 7.04% [at 0.68 µM] (inactive) |
| Cc1ccccc1C(=O)N1CCC(C(=O)NCCc2csc(-c3ccccc3)n2)CC1 | 23.4% [at 1.35 µM] (inactive) |
| Cc1nc(CCNC(=O)C2CCN(C(=O)c3ccccc3Cl)CC2)cs1 | -5.21% [at 1.35 µM] (inactive) |
| CCOc1ccccc1C(=O)N1CCC(C(=O)NCCc2csc(-c3ccccc3)n2)CC1 | -11.4% [at 5 µM] (inactive) |
| O=C(Nc1ccc(-c2nc(-c3ccccc3)co2)cc1)Nc1cccc(Br)c1 | 8.78% [at 10 µM] (inactive) |
| Fc1ccc(Nc2nc(SCc3ccccc3Cl)nc3ccccc23)cc1 | 17.7% [at 0.68 µM] (inactive) |
| Fc1ccc(Nc2nc(SCc3cccc(Cl)c3)nc3ccccc23)cc1 | -13.6% [at 1.35 µM] (inactive) |
| COc1cc(Nc2nc(SCc3ccc(Cl)cc3)nc3ccccc23)cc(OC)c1 | 21% [at 5 µM] (inactive) |
| COc1ccc(CNc2nc(SCc3ccc(F)cc3)nc3ccccc23)cc1 | 10.3% (inactive) |
| CCOC(=O)CSc1nc(Nc2ccc(F)c(F)c2)c2ccccc2n1 | -35.1% [at 0.35 µM] (inactive) |
| Fc1ccc(CSc2nc(Nc3ccc(F)c(F)c3)c3ccccc3n2)cc1 | 9.75% [at 1.35 µM] (inactive) |
| COc1ccc(-c2noc(C3CCCN3C(=O)c3sc(C)nc3C)n2)cc1 (stereo not drawn) | 11.1% [at 0.35 µM] (inactive) |

| Structure (SMILES) | max activity |
| --- | --- |
| COc1ccc(CNC(=O)CCC2N=C3c4ccccc4N=C(SCc4cc(=O)n5ccccc5n4)N3C2=O)cc1 (stereo not drawn) | 14.6% [at 1.35 µM] (inactive) |
| Cc1csc(-c2csc(S(=O)(=O)N3CCC(Cc4ccccc4)CC3)c2)n1 | -14% [at 0.35 µM] (inactive) |
| O=C(CCC1Nc2c3ccccc3nc(=S)n2C1=O)NCc1ccc(F)cc1 (stereo not drawn) | 21.3% (inactive) |
| Cc1cccc(-c2nc(CSc3nc4c(c(=O)[nH]3)CN(Cc3ccc(F)cc3)CC4)c(C)o2)c1 | 16.6% [at 0.16 µM] (inactive) |
| CSc1ccc(-c2noc(-c3nnn(Cc4nc(-c5ccccc5)oc4C)c3C)n2)cc1 | 13.9% (inactive) |
| COc1ccc(S(=O)(=O)Nc2ccc(-c3nc(-c4ccc(C)c(C)c4)co3)cc2)cc1 | 54.5% [at 10 µM] (inactive) |
| CCn1nnc2c(NCCn3ccc4ccccc43)ncnc21 | -27.3% (inactive) |
| Cc1nc(-c2cc(S(=O)(=O)NCCN3CCC(C)CC3)c(C)s2)sc1C | 16.1% [at 0.35 µM] (inactive) |
| Cc1nc(-c2cc(S(=O)(=O)N3CCC(C)CC3)c(C)s2)sc1C | -8.09% [at 0.68 µM] (inactive) |
| COc1ccc(NC(=O)Nc2ccc(-c3nc(-c4ccc(C)cc4)co3)cc2)cc1OC | -10.2% [at 1.35 µM] (inactive) |
| COc1ccc(CC(=O)N2CCC3(CC2)Nc2cc(F)ccc2-n2cccc23)cc1 | 9.99% [at 0.16 µM] (inactive) |
| Cc1ccc(-c2coc(-c3ccc(NS(=O)(=O)c4ccc(Br)cc4)cc3)n2)cc1C | 22% [at 0.68 µM] (inactive) |
| CN1C(=O)c2cc(NC(=O)Cc3cccs3)ccc2OC[C@@H]2O[C@H](CC(=O)N[C@H]3CCN(Cc4ccccc4)C3)CC[C@@H]21 | 21.7% (inactive) |
| CN1C(=O)c2cc(NC(=O)Cc3cccs3)ccc2OC[C@@H]2O[C@H](CC(=O)N[C@@H]3CCN(Cc4ccccc4)C3)CC[C@@H]21 | 12.6% [at 0.6 µM] (inactive) |
| Cc1ccc(-c2coc(-c3ccc(NC(=O)Nc4ccccc4)cc3)n2)c(C)c1 | 15.7% [at 0.16 µM] (inactive) |
| Cc1ccc(N2CCN(C(=O)c3ccc(-c4csc(C5CC5)n4)cc3)CC2)c(C)c1 | 4.42% (inactive) |
| COc1cc(NC(=O)Nc2ccc(-c3nc(-c4ccccc4)co3)cc2)cc(OC)c1 | 11.5% [at 0.16 µM] (inactive) |
| Cc1ccc(-c2nc3c(s2)CN(C(=O)Nc2ccccc2C)CC3)cc1 | 18.7% (inactive) |
| COc1ccc(-c2nc3c(s2)CN(C(=O)Nc2cc(C)cc(C)c2)CC3)cc1 | 17.7% (inactive) |
| COc1cccc(-c2nc3c(s2)CN(C(=O)Nc2ccc(OC)c(OC)c2)CC3)c1 | 7.26% (inactive) |
| COc1ccc(-c2nc3c(s2)CN(C(=O)Nc2ccc(C)cc2C)CC3)cc1 | 24.8% (inactive) |
| COc1cccc(-c2nc3c(s2)CN(C(=O)Nc2ccc(C)c(C)c2)CC3)c1 | 12.6% [at 2.6 µM] (inactive) |
| Cc1ccc(-c2nc3c(s2)CN(C(=O)Nc2cccc(C)c2)CC3)cc1 | 26.8% [at 10 µM] (inactive) |
